# According to PubChem BioAssay:
# Activity calls are given as the source filed them.
# Tests used:
# [1] = binders of probe aFSTL3 on microarray, primary screen, stem cell growth factor project, biochemical, small-molecule microarray, fluorescence 635/667 (AID 1064); settings: higher = more signal;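 further: measures binding of the biotinylated anti-FSTL3 antibody to printed compounds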
# [2] = binders from COS7 lysate, DM2A8 probe, primary screen, torsin A project, cell lysate, small-molecule microarray, fluorescence 635/667 (AID 1065); settings: higher = more signal, COS7 lysate expressing mutant human TOR1A
# [3] = binders of probe aFGF2 on microarray, primary screen, stem cell growth factor project, biochemical, small-molecule microarray, fluorescence 635/667 (AID 1067); settings: higher = more signal;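 further: measures binding of biotinylated aFGF2 protein to printed compounds on slides; z-score merges feature fluorescence and signal-to-noise across triplicate slides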
# [4] = binders of probe aFGF10 on microarray, primary screen, stem cell growth factor project, biochemical, small-molecule microarray, fluorescence 635/667 (AID 1071); settings: higher = more signal;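 further: score merges 667 nm spot intensity and signal to noise from triplicate slides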
# [5] = target: Neurogenic locus notch homolog protein 2 (Homo sapiens) (UniProt Q04721); experiment: Notch2 binders on small-molecule microarrays, primary screen, biochemical, small-molecule microarray, 635 nm fluorescence, stem cell growth factors (AID 1073); settings: Notch2 binding, higher = more signal
# [6] = target: Pro-neuregulin-1, membrane-bound isoform (Homo sapiens) (UniProt Q02297); experiment: NRG1 binders on small-molecule microarrays, primary screen, psychiatric disease protein project, biochemical, small-molecule microarray, fluorescence 635/667 (AID 1075); settings: NRG1 binding, 635 nm fluorescence, higher = more signal;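 further: score combines 667 nm spot fluorescence with signal to noise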
# Chain of Pro-neuregulin-1, membrane-bound isoform (Homo sapiens) (Q02297 whole entry, looked up, the tested form may be a part, canonical isoform): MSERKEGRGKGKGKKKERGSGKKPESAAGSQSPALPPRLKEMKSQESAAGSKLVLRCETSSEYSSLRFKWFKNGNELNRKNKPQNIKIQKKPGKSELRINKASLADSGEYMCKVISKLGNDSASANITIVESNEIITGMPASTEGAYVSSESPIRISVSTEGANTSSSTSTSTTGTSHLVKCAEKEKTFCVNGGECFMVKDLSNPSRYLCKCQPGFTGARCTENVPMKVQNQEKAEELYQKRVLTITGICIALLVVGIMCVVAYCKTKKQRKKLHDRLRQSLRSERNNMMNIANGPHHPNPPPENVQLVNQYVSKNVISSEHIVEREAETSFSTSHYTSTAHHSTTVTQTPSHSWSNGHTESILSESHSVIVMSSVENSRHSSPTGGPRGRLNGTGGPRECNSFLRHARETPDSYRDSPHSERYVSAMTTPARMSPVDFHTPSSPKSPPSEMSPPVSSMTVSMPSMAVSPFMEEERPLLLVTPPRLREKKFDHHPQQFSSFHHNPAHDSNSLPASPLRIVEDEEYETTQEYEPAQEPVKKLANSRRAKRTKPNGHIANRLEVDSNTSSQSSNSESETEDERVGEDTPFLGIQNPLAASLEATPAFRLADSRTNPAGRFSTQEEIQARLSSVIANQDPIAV
# [7] = tested on: Neuregulin-1 EGF-like domain; experiment: binders of neuregulin-1 EGF-like domain, primary screen, biochemical, small-molecule microarray, 635 nm fluorescence (AID 1081); settings: small-molecule microarray binding, higher = more signal;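 further: binding of the protein to compounds printed on small-molecule microarray slides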
# [8] = FRG1 promoter luciferase signal modulators, primary screen, FRG1 inhibition for FSHD, cell-based, C2C12 myotubes, firefly/Renilla luciferase, luminescence (AID 1084); settings: higher = more signal, called active from +8 up or from −8 down
# [9] = binders of probe aFST on microarray, primary screen, stem cell growth factor project, biochemical, small-molecule microarray, fluorescence 635/667 (AID 1086); settings: higher = more signal;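 further: score merges 667 nm fluorescence with signal-to-noise of each printed compound spot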
# [10] = binders of probe aHhip on microarray, primary screen, stem cell growth factor project, biochemical, small-molecule microarray, fluorescence 635/667 (AID 1087); settings: higher = more signal;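 further: score merges spot fluorescence at 667nm with spot signal to noise ratio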
# [11] = tested on: PRMT1 (protein arginine N-methyltransferase 1); experiment: PRMT1 binders on small-molecule microarrays, primary screen, biochemical, small-molecule microarray, 635 nm fluorescence (AID 1088); settings: small-molecule microarray binding, higher = more signal;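 further: binding of Prmt1 protein to compounds spotted on small-molecule microarray slides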
# [12] = yeast growth modulation, basal conditions, primary screen, YJM789 clinical isolate, OD600, 24 h (AID 1089);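 further: growth of clinical yeast isolate S. cerevisiae YJM 789 seeded 1000 cells per well; test concentration not given here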; settings: S. cerevisiae YJM789 growth, higher = more signal, called active from +8 up or from −8 down
# [13] = fission yeast growth modulation, primary screen, strain 972, OD600, 24 h, no modulator (AID 1090);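 further: basal condition with compound alone and no growth modifier present; test concentration not given here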; settings: S. pombe 972 growth, higher = more signal, called active from +8 up or from −8 down
# [14] = S. cerevisiae growth modulation with rapamycin, primary screen, strain BY4716, OD600, 96 h (AID 1091); settings: higher = more signal, called active from +8 up or from −8 down; further: test concentration not given here
# [15] = target: Torsin-1A-interacting protein 2 (Homo sapiens) (UniProt Q8NFQ8); experiment: LULL1 binders on small-molecule microarray, primary screen, cell lysate, human LULL1 lysate, 635/667 nm fluorescence (AID 1092); settings: hLULL1 lysate binding, 635 nm fluorescence, higher = more signal;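 further: probe is lysate of COS7 cells overexpressing human LULL1; score merges per-feature 667 nm fluorescence with signal-to-noise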
# Chain of Torsin-1A-interacting protein 2 (Homo sapiens) (Q8NFQ8 whole entry, looked up): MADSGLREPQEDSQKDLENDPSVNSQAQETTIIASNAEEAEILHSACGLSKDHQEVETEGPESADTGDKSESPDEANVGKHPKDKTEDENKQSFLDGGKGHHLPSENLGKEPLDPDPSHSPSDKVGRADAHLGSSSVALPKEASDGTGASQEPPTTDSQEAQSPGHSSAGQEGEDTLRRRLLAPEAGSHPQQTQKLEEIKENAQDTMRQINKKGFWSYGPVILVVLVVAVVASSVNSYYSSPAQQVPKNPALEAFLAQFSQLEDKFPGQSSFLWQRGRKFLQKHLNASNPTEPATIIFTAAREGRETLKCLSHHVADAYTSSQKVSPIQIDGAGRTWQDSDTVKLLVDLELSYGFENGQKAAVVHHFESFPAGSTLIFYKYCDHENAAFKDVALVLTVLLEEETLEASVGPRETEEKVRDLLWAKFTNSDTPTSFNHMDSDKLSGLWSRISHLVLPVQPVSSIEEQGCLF
# [16] = E. coli growth modulation, two-sided OD650, primary screen, E. coli filamentation project, strain DRC41, 24 h (AID 1093); settings: OD650, 24 h, higher = more signal, called active from +8 up or from −8 down;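 further: MC1000 strain lacking acrAB efflux and sulA so SOS filamentation is blocked; test concentration not given here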
# [17] = small-molecule microarray binders of probe aLefty2, primary screen, biochemical, biotinylated probe, 635/667 nm fluorescence (AID 1094); settings: higher = more signal;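 further: score merges spot fluorescence near 667 nm with spot signal-to-noise ratio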
# [18] = tested on: Noggin (protein binding on small-molecule microarray); experiment: Noggin binders on small-molecule microarray, primary screen, biochemical, 635/667 nm fluorescence (AID 1095); settings: 635 nm fluorescence, higher = more signal;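 further: score merges 667 nm feature fluorescence with signal to noise over triplicate slides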
# [19] = target: Neurogenic locus notch homolog protein 3 (Homo sapiens) (UniProt Q9UM47); experiment: NOTCH3 binders on small-molecule microarray, primary screen, biochemical, 635/667 nm fluorescence (AID 1096); settings: NOTCH3 binding, 635 nm fluorescence, higher = more signal
# Chain of Neurogenic locus notch homolog protein 3 (Homo sapiens) (Q9UM47 whole entry, looked up): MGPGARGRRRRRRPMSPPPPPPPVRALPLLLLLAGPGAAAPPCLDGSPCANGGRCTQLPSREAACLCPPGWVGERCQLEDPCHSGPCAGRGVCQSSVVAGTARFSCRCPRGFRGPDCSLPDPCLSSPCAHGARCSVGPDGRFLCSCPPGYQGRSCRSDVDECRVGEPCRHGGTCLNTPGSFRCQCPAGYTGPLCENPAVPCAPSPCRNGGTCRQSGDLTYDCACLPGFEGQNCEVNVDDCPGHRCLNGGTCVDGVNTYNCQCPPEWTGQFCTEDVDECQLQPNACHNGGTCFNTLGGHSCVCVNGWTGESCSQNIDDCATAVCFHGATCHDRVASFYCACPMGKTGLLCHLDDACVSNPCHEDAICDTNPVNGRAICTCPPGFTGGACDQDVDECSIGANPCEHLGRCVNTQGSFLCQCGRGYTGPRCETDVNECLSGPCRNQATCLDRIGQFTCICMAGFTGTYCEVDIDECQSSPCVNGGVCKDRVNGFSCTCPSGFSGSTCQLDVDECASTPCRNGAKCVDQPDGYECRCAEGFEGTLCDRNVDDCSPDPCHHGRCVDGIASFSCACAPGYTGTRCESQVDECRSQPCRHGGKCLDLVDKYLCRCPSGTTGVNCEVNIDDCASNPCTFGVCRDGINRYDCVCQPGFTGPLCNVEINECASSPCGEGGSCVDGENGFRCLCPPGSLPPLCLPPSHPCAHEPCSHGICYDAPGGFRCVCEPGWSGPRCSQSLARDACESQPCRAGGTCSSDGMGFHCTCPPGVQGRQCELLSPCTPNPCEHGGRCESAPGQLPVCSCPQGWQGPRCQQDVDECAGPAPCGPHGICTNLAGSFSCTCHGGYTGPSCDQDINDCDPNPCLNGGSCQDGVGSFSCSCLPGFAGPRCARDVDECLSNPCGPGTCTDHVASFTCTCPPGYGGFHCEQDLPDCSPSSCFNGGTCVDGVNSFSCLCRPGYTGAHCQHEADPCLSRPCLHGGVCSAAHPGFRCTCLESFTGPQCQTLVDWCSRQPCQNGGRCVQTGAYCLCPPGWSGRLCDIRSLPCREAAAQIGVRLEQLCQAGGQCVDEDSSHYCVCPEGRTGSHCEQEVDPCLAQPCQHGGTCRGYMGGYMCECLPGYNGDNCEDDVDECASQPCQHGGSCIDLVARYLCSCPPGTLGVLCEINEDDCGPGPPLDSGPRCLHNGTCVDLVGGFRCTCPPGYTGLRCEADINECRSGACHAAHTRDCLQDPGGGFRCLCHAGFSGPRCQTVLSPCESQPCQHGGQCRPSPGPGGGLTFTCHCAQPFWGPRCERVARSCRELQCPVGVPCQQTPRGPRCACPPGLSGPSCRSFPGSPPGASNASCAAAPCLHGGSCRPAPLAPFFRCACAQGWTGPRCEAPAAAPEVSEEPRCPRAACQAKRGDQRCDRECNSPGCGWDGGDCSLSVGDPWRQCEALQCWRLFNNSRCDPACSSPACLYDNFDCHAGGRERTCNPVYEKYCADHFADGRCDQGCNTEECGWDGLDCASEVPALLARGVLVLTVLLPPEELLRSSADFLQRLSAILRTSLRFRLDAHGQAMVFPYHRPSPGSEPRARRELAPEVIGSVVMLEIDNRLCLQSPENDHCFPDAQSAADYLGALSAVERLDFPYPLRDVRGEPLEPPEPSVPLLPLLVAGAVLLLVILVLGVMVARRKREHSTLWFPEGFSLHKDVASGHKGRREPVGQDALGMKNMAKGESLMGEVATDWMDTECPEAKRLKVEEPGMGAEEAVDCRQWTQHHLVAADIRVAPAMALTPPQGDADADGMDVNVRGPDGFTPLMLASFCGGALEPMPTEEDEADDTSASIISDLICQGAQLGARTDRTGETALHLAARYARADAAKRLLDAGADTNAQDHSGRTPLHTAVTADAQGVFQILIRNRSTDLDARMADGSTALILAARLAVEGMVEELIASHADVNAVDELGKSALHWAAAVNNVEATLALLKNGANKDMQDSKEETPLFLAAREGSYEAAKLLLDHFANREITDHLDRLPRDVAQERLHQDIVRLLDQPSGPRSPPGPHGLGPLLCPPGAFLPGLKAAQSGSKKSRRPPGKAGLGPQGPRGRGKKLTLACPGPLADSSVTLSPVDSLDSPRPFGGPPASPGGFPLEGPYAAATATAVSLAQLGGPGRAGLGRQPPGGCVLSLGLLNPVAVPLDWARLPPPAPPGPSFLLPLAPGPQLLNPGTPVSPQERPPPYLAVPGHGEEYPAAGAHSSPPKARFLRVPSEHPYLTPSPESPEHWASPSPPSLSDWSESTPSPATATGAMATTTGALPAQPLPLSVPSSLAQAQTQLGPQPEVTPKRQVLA
# [20] = small-molecule microarray binders of probe aEGFR, primary screen, biochemical, biotinylated probe, 635/667 nm fluorescence (AID 1097); settings: higher = more signal;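 further: probe is a biotinylated anti-EGFR antibody binding compounds printed on slides; score combines fluorescence near 667 nm and signal to noise of each spot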
Structure (SMILES),composite z-score [1],composite z-score [2],composite z-score [3],composite z-score [4],composite z-score [5],composite z-score [6],composite z-score [7],z-score [8],composite z-score [9],composite z-score [10],composite z-score [11],z-score [12],z-score [13],z-score [14],composite z-score [15],z-score [16],composite z-score [17],composite z-score [18],composite z-score [19],composite z-score [20]
COc1ccc([Si](C)(C)[C@@H]2[C@@H](CC(=O)N3CCC[C@H]3CO)O[C@]3(C(=O)N(Cc4ccc(N5CCC5=O)cc4)c4ccccc43)[C@H]2C)cc1,-0.142,0.783,-0.071,0.66,0.747,0.583,1.07,-1.17 (inactive),0.187,0.245,1.55,-0.556 (inactive),-0.228 (inactive),-0.69 (inactive),2.12,0.673 (inactive),-0.166,1.16,0.708,0.0408
C[C@@H](OCc1ccccc1)C1NC(=O)[C@@]23C(=O)N[C@@H](Cc4ccccc4)C2[C@H](C)[C@@]2(C)O[C@H]2C3/C=C/C/C=C\CNC(=O)[C@@H]2CCCN2C1=O (stereo not given in full),-0.0401,-0.332,-0.146,-0.595,-0.571,-0.52,0.633,1.91 (inactive),-0.111,-0.343,-0.449,-0.399 (inactive),-0.985 (inactive),-0.266 (inactive),-0.139,2.34 (inactive),-0.0901,-0.315,-0.665,-0.209
CCOC(=O)C[C@H]1[C@H](OC(=O)c2ccc(C(=O)c3ccccc3)cc2)[C@@H](NC(=O)Cc2ccc(OC)cc2)c2cc(OCCCO)ccc2N1C(=O)Cc1ccc(OC)cc1,0.0476,0.346,0.007,0.35,0.903,0.752,0.668,-1.22 (inactive),0.971,-0.132,1.21,-0.574 (inactive),-1.42 (inactive),-0.914 (inactive),1.66,1.78 (inactive),0.0673,0.22,1.13,-0.0131
CO[C@H]1O[C@H](CO)[C@@H](OC(=O)Nc2ccccc2)[C@H](OC(=O)Nc2ccc3c(c2)OCO3)[C@H]1OC(=O)Nc1ccc2c(c1)OCO2,0.381,0.45,0.128,0.7,1.29,1.61,1.23,4.5 (inactive),0.29,-0.175,1.56,0.648 (inactive),0.494 (inactive),2.28 (inactive),2.8,2.75 (inactive),0.0789,0.128,1.06,-0.0527
COc1ccc([Si](C)(C)[C@H]2[C@H](CC(=O)N3Cc4ccccc4C[C@H]3CO)O[C@@]3(C(=O)N(Cc4cccc(N5C(=O)COc6ccccc65)c4)c4ccccc43)[C@@H]2C)cc1,-0.187,0.572,-0.12,0.429,0.659,0.838,1.08,-3.08 (inactive),0.203,0.0873,1.47,-0.41 (inactive),0.349 (inactive),2.29 (inactive),1.89,1.86 (inactive),-0.116,1.56,1.11,-0.0192
CO[C@H]1O[C@H](CO)[C@@H](OC(=O)CCc2ccccc2)[C@@H]2OC(=O)[C@H](Cc3ccccc3)C/C=C/C[C@@H](Cc3ccccc3)C(=O)O[C@@H]12,-0.0198,-0.106,-0.134,-0.357,-0.512,0.92,1.14,-1.51 (inactive),-0.306,-0.337,0.696,-0.696 (inactive),-2.18 (inactive),11.3 (active),1.4,1.98 (inactive),-0.0905,-0.748,-0.033,-0.347
O=C1c2ccccc2C(=O)c2cc([C@H]3Oc4ccccc4S(=O)(=O)N4CCC[C@@H]34)ccc21,0.238,-0.845,-0.128,-0.639,-1.09,-0.926,-1.64,-0.933 (inactive),-0.167,-0.353,-1.02,-1.31 (inactive),-1.33 (inactive),-0.462 (inactive),-0.629,2.81 (inactive),-0.276,-0.566,-0.259,-0.196
COCCOC(=O)N1C(=O)[C@@]2(c3cc(C#CC4(O)CCCCCC4)ccc31)[C@H](C(=O)NC[C@H](O)c1ccccc1)[C@H]1C(=O)O[C@H](c3ccccc3)[C@H](c3ccccc3)N1[C@@H]2c1ccccc1OCCO,-0.0213,0.621,-0.0628,0.695,1.03,1.29,1.23,0.153 (inactive),0.627,0.0044,1.55,2.64 (inactive),0.623 (inactive),6.84 (inactive),2.69,1.97 (inactive),0.101,1.3,1.04,0.0343
CC(C)[C@@H](C(=O)O)n1cc(-c2ccccn2)nn1,0.22,0.424,-0.378,0.458,0.537,0.419,0.961,0.0328 (inactive),0.659,0.0274,0.575,0.0655 (inactive),-0.477 (inactive),-0.353 (inactive),0.88,1.99 (inactive),-0.378,0.332,0.309,-0.0508
CO[C@H]1O[C@H](CO)[C@@H](OC(=O)Nc2ccccc2)[C@H](OC(=O)Nc2ccccc2-c2ccccc2)[C@@H]1OC(=O)Nc1ccccc1-c1ccccc1,-0.711,0.606,-0.0141,0.901,1.49,1.7,1.31,-0.979 (inactive),0.325,-0.0346,1.53,1.17 (inactive),-0.271 (inactive),-0.471 (inactive),3.13,1.36 (inactive),0.0623,0.926,1.06,0.423
